Measured potencies and affinities stand elsewhere. Results filed as inconclusive are left out. Active and inactive are the calls of the source.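 How the source made its calls: active means a valid curve of falling signal whose half-effect concentration is at most ten times the top tested dose; inconclusive means flat curve at 30 to 70% inhibition, or poor fit; inactive means signal rise, flat within 30%, or potency beyond limit.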
Each compound was assayed against Scavenger receptor class B member 1 (Mus musculus) (UniProt Q61009) (assay: mouse SR-BI DiI-HDL uptake blockers – ldlA[mSR-BI] cells, fluorescence, cherry pick, dose response (AID 493194;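 further: CHO cells lacking LDL receptor and overexpressing mouse SR-BI; cellular uptake of fluorescently labeled HDL measured as cell fluorescence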)). Details: CHO ldlA[mSR-BI] DiI-HDL uptake fluorescence, 3 h; series mostly up to 35 µM.
Scavenger receptor class B member 1 (Mus musculus), sequence (Q61009 whole entry, looked up): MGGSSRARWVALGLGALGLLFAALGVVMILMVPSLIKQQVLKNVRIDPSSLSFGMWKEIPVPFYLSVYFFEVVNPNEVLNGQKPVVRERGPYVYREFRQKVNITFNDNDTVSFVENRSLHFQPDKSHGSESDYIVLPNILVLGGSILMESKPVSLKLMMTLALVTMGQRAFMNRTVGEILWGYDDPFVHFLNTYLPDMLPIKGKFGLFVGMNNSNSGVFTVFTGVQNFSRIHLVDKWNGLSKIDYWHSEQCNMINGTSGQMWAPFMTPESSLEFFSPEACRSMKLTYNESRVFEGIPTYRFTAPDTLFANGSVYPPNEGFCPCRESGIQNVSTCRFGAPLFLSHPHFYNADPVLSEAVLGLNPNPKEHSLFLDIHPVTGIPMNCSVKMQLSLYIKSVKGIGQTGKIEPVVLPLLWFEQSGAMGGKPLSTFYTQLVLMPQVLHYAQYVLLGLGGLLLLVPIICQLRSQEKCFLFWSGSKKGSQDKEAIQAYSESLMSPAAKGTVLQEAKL

outcome, inactive:
CS(=O)(=O)N1CCc2cc(C(=O)Nc3cccc([N+](=O)[O-])c3)ccc21, Cc1ccc(S(=O)(=O)NCc2ccc(C(=O)NCCc3ccc(S(N)(=O)=O)cc3)cc2)cc1, Cc1ccc(-c2cc(C(F)F)n3ncc(C(=O)N4CCN(c5cccc(C)c5C)CC4)c3n2)cc1, COc1ccc(CCNC(=O)CCC(=O)N2CC(C)Oc3ccc(Cl)cc32)cc1OC (stereo not given), CC1Cc2ccccc2N1C(=O)Cn1nnc(-c2ccccc2NC(=O)C2CCC2)n1 (stereo not given), COc1ccc(NC(=O)C2CCN(C(=O)c3ccc(OC)cc3)CC2)cc1, COc1ccc(OCCSc2nnc(-c3cccnc3)n2N)cc1, COc1cc(OC)cc(C(=O)N[C@H](C(=O)Nc2nc(-c3ccc(F)c(F)c3)cs2)C(C)C)c1, Cc1ccccc1-c1cc(C(=O)NCc2cccc(Br)c2)nn1CC1CC(c2cccc([N+](=O)[O-])c2)=NO1 (stereo not given), COc1cc(/C=C\C(=O)NCc2ccc3c(c2)cc(C)n3C)cc(OC)c1OC, COc1ccc(N2CCN(C(=O)c3cc(=O)[nH]c4ccccc34)CC2)cc1, c1ccc(CCNc2nc(-c3ccncc3)nc3ccccc23)cc1, C/C=C/COC(=O)c1[nH]c2c(c1C)C(=O)CC(c1ccco1)C2 (stereo not given), COc1cccc(-c2csc(N3CCN(CC(=O)NNC(=O)c4ccc(Br)cc4)CC3)n2)c1, Cc1ccc(C)c(NC(=O)c2ccc3c(c2)N(Cc2ccc(F)cc2)C(=O)CS3=O)c1 (stereo not given)
